The campaign covered roughly 5,500 compounds. About 2,000 (36%) were called active. Roughly 18% stayed inconclusive and do not appear here. Cut-off read from the data, not from the text of the source: active = normalized growth mostly below about 0.91 (no sharp cut-off); inconclusive = no clear call, values can overlap the other calls; inactive = mostly above about 0.92. This is one part of the list.
Experiment: chemical genetic growth profiling, strain panel (AID 1159580);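 note: tested at 20 µM; growth read once vehicle control cultures reached saturation at 30 °C; 1 = growth at the plate median or of vehicle wells; lower values mean less growth of the strain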
Conditions: growth OD

Measured: normalized growth

CC(=O)Oc1cc(OC(C)=O)c2c(c1)O[C@H](c1ccc(OC(C)=O)c(OC(C)=O)c1)[C@@H](OC(C)=O)C2
inactive: S. cerevisiae deletion strains, locus YJR066W, strain TOR1, active compounds read low 0.934 | S. cerevisiae deletion strains, locus YJR075W, strain HOC1, active compounds read low 1.01 | S. cerevisiae deletion strains, locus YKL009W, strain mrt4, active compounds read low 1.04 | S. cerevisiae deletion strains, locus YKL068W, active compounds read low 0.987 | S. cerevisiae deletion strains, locus YKL085W, strain MDH1 (second series), active compounds read low 0.983 | S. cerevisiae deletion strains, locus YKL085W, strain MDH1, active compounds read low 0.983 | S. cerevisiae deletion strains, locus YKL160W, strain elf1, active compounds read low 1 | S. cerevisiae deletion strains, locus YKL190W, strain CNB1, active compounds read low 0.997 | S. cerevisiae deletion strains, locus YKR001C, strain vps1, active compounds read low 0.97 | S. cerevisiae deletion strains, locus YKR026C, strain gcn3, active compounds read low 0.972 | S. cerevisiae deletion strains, locus YKR091W, strain srl3, active compounds read low 1 | S. cerevisiae deletion strains, locus YLL001W, strain dnm1, active compounds read low 0.992 | S. cerevisiae deletion strains, locus YLL026W, active compounds read low 0.995 | S. cerevisiae deletion strains, locus YLL041C, strain sdh2, active compounds read low 0.997 | S. cerevisiae deletion strains, locus YLR027C, strain aat2, active compounds read low 1.02 | S. cerevisiae deletion strains, locus YLR039C, strain RIC1, active compounds read low 1.04 | S. cerevisiae deletion strains, locus YLR058C, strain SHM2, active compounds read low 1 | S. cerevisiae deletion strains, locus YLR102C, strain apc9, active compounds read low 0.986 | S. cerevisiae deletion strains, locus YLR113W, strain HOG1, active compounds read low 0.966 | S. cerevisiae deletion strains, locus YLR221C, strain rsa3, active compounds read low 1.01 | S. cerevisiae deletion strains, locus YLR258W, strain gsy2, active compounds read low 1 | S. cerevisiae deletion strains, locus YLR262C, strain YPT6 (second series), active compounds read low 0.998 | S. cerevisiae deletion strains, locus YLR262C, strain YPT6, active compounds read low 1.09 | S. cerevisiae deletion strains, locus YLR268W, strain sec22, active compounds read low 0.958 | S. cerevisiae deletion strains, locus YLR320W, strain mms22, active compounds read low 0.977 | S. cerevisiae deletion strains, locus YLR330W, strain CHS5, active compounds read low 0.995 | S. cerevisiae deletion strains, locus YLR342W, strain FKS1 (second series), active compounds read low 0.979 | S. cerevisiae deletion strains, locus YLR342W, strain FKS1, active compounds read low 0.994 | S. cerevisiae deletion strains, locus YLR357W, strain rsc2, active compounds read low 0.992 | S. cerevisiae deletion strains, locus YLR370C, strain arc18, active compounds read low 1.01 | S. cerevisiae deletion strains, locus YLR371W, strain rom2, active compounds read low 0.959 | S. cerevisiae deletion strains, locus YLR384C, strain iki3, active compounds read low 1 | S. cerevisiae deletion strains, locus YLR418C, strain cdc73, active compounds read low 1.03 | S. cerevisiae deletion strains, locus YML016C, strain PPZ1, active compounds read low 0.978 | S. cerevisiae deletion strains, locus YML032C, strain rad52, active compounds read low 1.01 | S. cerevisiae deletion strains, locus YML120C, strain ndi1, active compounds read low 1.01 | S. cerevisiae deletion strains, locus YML124C, strain tub3, active compounds read low 0.981 | S. cerevisiae deletion strains, locus YMR058W, strain fet3, active compounds read low 1 | S. cerevisiae deletion strains, locus YMR078C, strain ctf18, active compounds read low 0.964 | S. cerevisiae deletion strains, locus YMR125W, strain sto1, active compounds read low 0.996 | S. cerevisiae deletion strains, locus YMR129W, active compounds read low 1 | S. cerevisiae deletion strains, locus YMR205C, strain PFK2, active compounds read low 0.972 | S. cerevisiae deletion strains, locus YMR223W, strain ubp8, active compounds read low 1 | S. cerevisiae deletion strains, locus YMR231W, strain pep5, active compounds read low 1 | S. cerevisiae deletion strains, locus YMR307W, strain GAS1, active compounds read low 1.1 | S. cerevisiae deletion strains, locus YNL067W, strain RPL9B, active compounds read low 1 | S. cerevisiae deletion strains, locus YNL071W, strain lat1, active compounds read low 1.01 | S. cerevisiae deletion strains, locus YNL153C, strain GIM3, active compounds read low 1 | S. cerevisiae deletion strains, locus YNL183C, strain NPR1, active compounds read low 0.904 | S. cerevisiae deletion strains, locus YNL209W, strain ssb2, active compounds read low 1 | S. cerevisiae deletion strains, locus YNL233W, strain BNI4, active compounds read low 0.983 | S. cerevisiae deletion strains, locus YNL248C, strain rpa49, active compounds read low 1.01 | S. cerevisiae deletion strains, locus YNL250W, strain rad50, active compounds read low 0.977 | S. cerevisiae deletion strains, locus YNL271C, strain bni1, active compounds read low 0.975 | S. cerevisiae deletion strains, locus YNL298W, strain CLA4, active compounds read low 0.979 | S. cerevisiae deletion strains, locus YNL307C, strain MCK1, active compounds read low 0.98 | S. cerevisiae deletion strains, locus YNL322C, strain KRE1 (second series), active compounds read low 0.997 | S. cerevisiae deletion strains, locus YNL322C, strain KRE1, active compounds read low 0.998 | S. cerevisiae deletion strains, locus YNR049C, strain mso1, active compounds read low 0.995 | S. cerevisiae deletion strains, locus YNR052C, strain pop2, active compounds read low 0.981 | S. cerevisiae deletion strains, locus YOL012C, strain htz1 0.674 | S. cerevisiae deletion strains, locus YOL147C, strain pex11, active compounds read low 1 | S. cerevisiae deletion strains, locus YOR001W, strain rrp6, active compounds read low 0.997 | S. cerevisiae deletion strains, locus YOR061W, strain CKA2, active compounds read low 0.977 | S. cerevisiae deletion strains, locus YOR069W, strain VPS5, active compounds read low 0.989 | S. cerevisiae deletion strains, locus YOR070C, strain gyp1, active compounds read low 1 | S. cerevisiae deletion strains, locus YOR080W, strain dia2, active compounds read low 0.998 | S. cerevisiae deletion strains, locus YOR083W, strain WHI5, active compounds read low 1.01 | S. cerevisiae deletion strains, locus YOR106W, strain vam3, active compounds read low 1 | S. cerevisiae deletion strains, locus YOR136W, strain idh2, active compounds read low 0.965 | S. cerevisiae deletion strains, locus YOR144C, strain elg1, active compounds read low 0.982 | S. cerevisiae deletion strains, locus YOR184W, strain ser1, active compounds read low 0.986 | S. cerevisiae deletion strains, locus YOR231W, strain MKK1, active compounds read low 0.974 | S. cerevisiae deletion strains, locus YOR265W, strain rbl2, active compounds read low 1 | S. cerevisiae deletion strains, locus YOR270C, strain vph1, active compounds read low 0.988 | S. cerevisiae deletion strains, locus YOR290C, strain snf2, active compounds read low 0.961 | S. cerevisiae deletion strains, locus YOR316C, strain cot1, active compounds read low 0.986 | S. cerevisiae deletion strains, locus YPL051W, strain arl3, active compounds read low 1.01 | S. cerevisiae deletion strains, locus YPL055C, strain LGE1, active compounds read low 0.999 | S. cerevisiae deletion strains, locus YPL078C, strain atp4, active compounds read low 1.02 | S. cerevisiae deletion strains, locus YPL106C, strain sse1, active compounds read low 0.996 | S. cerevisiae deletion strains, locus YPL240C, strain hsp82, active compounds read low 0.992 | S. cerevisiae deletion strains, locus YPL241C, strain CIN2, active compounds read low 0.999 | S. cerevisiae deletion strains, locus YPL256C, strain CLN2, active compounds read low 0.974 | S. cerevisiae deletion strains, locus YPR119W, strain clb2, active compounds read low 0.979 | S. cerevisiae deletion strains, locus YPR141C, strain kar3, active compounds read low 0.981 | S. cerevisiae deletion strains, locus YPR163C, strain tif3, active compounds read low 0.994 | S. cerevisiae deletion strains, locus YPR167C, strain met16, active compounds read low 0.978 | S. cerevisiae deletion strains, strain wtn01, active compounds read low 0.951 | S. cerevisiae strains, strain wild type, active compounds read low 0.993

Source: PubChem BioAssay AID1159580 (chemical genetic matrix, 2015)
